TGFb SMAD3 inh: inhibitors of TGF-b signaling | Potency, µM (highest dose often 46.1 µM), for inactives: at the highest dose activity, negative = inhibition, usual class: inhibitors | 1.2% of 410,000 active | HepG2 CAGA-GFP TGF-b/SMAD3 reporter, GFP fluorescence, 18 h; TGF-beta stimulated, 500 pg/mL final | AID 588855; further: potency means the concentration at half of the fitted maximal effect; on the % scale 0 is the no-effect control and ±100 the full control effect; nearly all actives have a fitted effect of over 65% in size
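Using HEPG2 CAGA-GFP reporter cells at 1000 cells/well, we pinned test compounds, stimulated with recombinant TGF-beta (500 pg/mL final) and measured total well GFP after 18 h.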
TDP1 inh: inhibitors of human tyrosyl-DNA phosphodiesterase TDP1; Q9NUW8; recombinant TDP1, AlphaScreen DNA substrate cleavage; Potency, µM (top dose mostly 130 µM), for inactives: at the top dose activity change, negative = inhibition, most hits filed as inhibitors; 0.28% of 350,000 active; AID 485290; further: potency means the concentration at half of the fitted maximal effect; on the % scale 0 is the no-effect control and ±100 the full control effect; nearly all actives have a fitted effect of over 40% in size
Target sequence (Q9NUW8 whole entry, looked up): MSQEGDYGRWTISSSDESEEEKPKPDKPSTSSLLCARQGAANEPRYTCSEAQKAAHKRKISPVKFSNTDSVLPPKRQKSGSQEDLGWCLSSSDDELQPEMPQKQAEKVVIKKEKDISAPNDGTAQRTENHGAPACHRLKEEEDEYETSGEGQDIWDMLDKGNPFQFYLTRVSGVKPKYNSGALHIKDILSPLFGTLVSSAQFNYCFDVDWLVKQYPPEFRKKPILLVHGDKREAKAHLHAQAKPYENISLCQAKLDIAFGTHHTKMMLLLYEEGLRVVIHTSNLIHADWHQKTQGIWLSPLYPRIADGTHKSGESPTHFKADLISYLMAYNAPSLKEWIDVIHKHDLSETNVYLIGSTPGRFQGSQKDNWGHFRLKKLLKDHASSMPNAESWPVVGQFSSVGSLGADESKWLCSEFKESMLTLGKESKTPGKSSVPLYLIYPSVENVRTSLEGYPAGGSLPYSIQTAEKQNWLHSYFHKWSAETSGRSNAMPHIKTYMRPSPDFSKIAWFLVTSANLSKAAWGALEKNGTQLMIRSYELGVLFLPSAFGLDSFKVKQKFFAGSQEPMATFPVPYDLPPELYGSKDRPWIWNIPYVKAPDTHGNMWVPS
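AlphaScreen read-out: signal falls as enzyme removes the 3' tyrosine-FITC from a 5'-biotinylated DNA oligo (15 nM, 5 min, RT). Enzyme was E. coli-made recombinant Tdp1 at 1 nM, exposed to compound for 15 min beforehand; beads 10 ug/ml, 10 min.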
HepG2 tox: HepG2 cytotoxicity, counter-screen for TGF-b inhibitors; 0.76% of 410,000 active; Potency, µM (titrated, usually from 46.1 µM), without a hit: at the highest dose activity change, negative = cytotoxicity, actives largely listed as cytotoxic; AID 588856; HepG2 CAGA-GFP viability, ATP luminescence, 18 h; further: potency means the concentration at half of the fitted maximal effect
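HepG2 CAGA-GFP cells (1000/well, DMEM with 1% FBS) received compound, then TGF-beta at 500 pg/mL final, and were incubated 18 hours at 37 degrees C. Viability was read by CellTiter-Glo luminescence. Media-only wells were set as complete cell-killing and DMSO as no toxicity.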
TDP1 cell noCPT: qHTS for Inhibitors of human tyrosyl-DNA phosphodiesterase 1 (TDP1): qHTS in cells in absence of CPT; DT40 Tdp1-/- hTDP1 cells, no CPT, ATP luminescence, 48 h; Potency, µM (titrated, usually from 46.2 µM), without a hit: at the highest dose activity change, negative = growth inhibition, hits mostly inhibitors; 15% of 420,000 active; further: potency means the concentration at half of the fitted maximal effect; on the % scale 0 is the no-effect control and ±100 the full control effect; nearly all actives have a fitted effect of over 55% in size
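A cellular qHTS used chicken DT40 cells lacking endogenous Tdp1 but carrying stably transfected human TDP1. Compounds were applied without camptothecin, and cell growth kinetics were judged by ATP-dependent luminescence after ≥48 hr.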
TDP1 cell CPT: growth inhibition of DT40 Tdp1-/-;hTDP1 cells with camptothecin (screen for TDP1 inhibitors) | Potency, µM (top dose mostly 46.2 µM), inactives show top-dose activity change, negative = growth inhibition, actives largely listed as inhibitors | 12% of 420,000 active | chicken DT40 Tdp1-/-;hTDP1 cells + 20 nM CPT, ATP luminescence, 48 h; further: potency means the concentration at half of the fitted maximal effect; on the % scale 0 is the no-effect control and ±100 the full control effect; nearly all actives have a fitted effect of over 55% in size
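Chicken DT40 Tdp1-/- cells complemented with human TDP1, 400 cells/well, exposed to compounds plus 20 nM camptothecin for at least 48 h at 37 C; viability read as ATP content by CellTiter-Glo luminescence.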
IL1B secr inh: blocks inflammasome-driven IL-1 beta release | THP-1 LPS/ATP IL-1B secretion, AlphaLISA, 16 h; active compounds read low | activity change, % at 57.5 µM | 4.7% of 360,000 active | AID 743279; in the data active means activity change below about -50%; inconclusive means mostly about -30% to -49%; further: on the % scale 0 is the no-effect control and ±100 the full control effect
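THP-1 cells pretreated 1 hr with compounds (up to 57.5 uM final), then stimulated with LPS (250 ng/mL final) plus ATP (1.25 mM final); secreted IL-1B measured by AlphaLISA after 16 hr, decreased signal indicating inhibition.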
* marks the source's active call; other numbers are inactive results; ? = inconclusive; nt = no result shown; [ ] = dose if it differs, or a comment. Most compounds without a hit are left out; they make up all but 19% or so of the library. Unless noted, the call rests on the fitted dose curve; in most records, active means well fitted curve in the direction sought with a large enough effect; inconclusive means small, poorly fitted or top-dose-only effect, or another doubt; inactive means no such curve, though single readings can be large; an effect the other way counts as inactive or inconclusive.

SMILES | TGFb SMAD3 inh | TDP1 inh | HepG2 tox | TDP1 cell noCPT | TDP1 cell CPT | IL1B secr inh
C=CCc1cccc(C2NC(C(=O)O)CCC2C)c1 (stereo not given) | nt | 7%[21 µM] | nt | nt | nt | nt
COc1cc(NC(=O)c2cc(S(=O)(=O)N3CCC(C)CC3)cn2C)cc(OC)c1OC | 6% | -1% | -7% | -10% | 2% | nt
CC1NC(=O)c2cc3ccccc3cc2-n2c1nc1cc(Cl)ccc1c2=O (stereo not given) | -10% | nt | -39% | ? | 21µM* | 16
COc1ccc(CN2C(=NC(=O)C3CC3)SC3CS(=O)(=O)CC32)cc1 (stereo not given) | -1% | 2% | -10% | 33% | -13% | 10
COc1cc(O)c(C(CCN2CCCC2)c2cc(OC)c(OC)c(OC)c2)c(OC)c1 (stereo not given) | -4% | 10% | -19% | ? | -14% | 32
COc1ccc(S(=O)(=O)Nc2ccc(F)cc2F)cc1C(=O)N1CCOCC1 | 27% | 9% | -3% | -1% | 1% | 15
COc1ccc(CCNc2oc(COc3ccccc3)nc2C#N)cc1 | -2% | 5% | -44% | ? | ? | -9
CC(C)COc1ccc(C(=O)N2CCN(CCc3ccccn3)CC2)cc1 | -38% | 3% | 9% | -23% | -23% | nt
C=CC[C@@H](CC(=O)N(CCO)Cc1ccccc1)C(=O)N[C@@H](COC(=O)[C@@H](CC=C)Cc1ccc(F)cc1)Cc1c[nH]c2ccccc12 | ? | 4% | -18% | 16µM* | ? | -52*
CNC[C@H](Cc1ccccc1)NC[C@@H](Cc1cccc2ccccc12)NCCc1ccc(C)cc1 | ? | nt | 18µM* | 15µM* | 18µM* | -106*
CC(c1ccco1)N(C(=O)c1cc(Cl)cc(Cl)c1)c1ccccn1 (stereo not given) | ? | 0%[0.0935 µM] | -4% | 8.2µM* | 9.2µM* | -19
Cc1ccc(C(=O)NS(=O)(=O)c2ccc(N=NN(C)C)cc2)cc1 | 3% | 3% | 11% | 0% | 0% | 1
Cc1cc(F)ccc1S(=O)(=O)N1CCCOC1CNC(=O)C(=O)NCc1ccc2c(c1)OCO2 (stereo not given) | ? | 4% | -21% | -3% | -21% | 6
c1ccc2c(c1)Sc1cnccc1N2CC1CO1 (stereo not given) | -2% | nt | -21% | 10µM* | 4.1µM* | -11
CCOC(=O)N1CCC(NC(=O)c2ccc3c(c2)N(Cc2ccccc2)C(=O)c2ccccc2S3(=O)=O)CC1 | nt | -2% | -15% | ? | ? | nt
O=C(CN1CCN(c2ccccn2)CC1)Nc1ccc(OC(F)(F)F)cc1 | -15% | nt | -2% | 23µM* | -5% | -25
COc1ccc(N(CC2CO2)S(=O)(=O)c2ccccc2)cc1 (stereo not given) | 3% | 6% | -23% | ? | ? | -69*
CCN(CC)C1CCN(C(=O)c2cnn(-c3nccc(-c4ccco4)n3)c2C(C)C)C1 (stereo not given) | nt | nt | nt | 1% | -1%[9.04 µM] | nt
Oc1ccccc1N=Cc1sc2ccccc2c1Cl | ? | 8% | -3% | 18µM* | ? | 10
CCOC(=O)c1ccc(O)cc1 | nt | 0% | nt | 1% | 3% | nt
NCCCC(=O)N1c2ccccc2Sc2ccc(Cl)cc21 | -8% | nt | -20% | 23µM* | ? | ?
Cc1cc(NC(=O)COC(=O)Cn2[nH]c(=O)c3ccccc3c2=O)c([N+](=O)[O-])cc1C | -5% | 1% | 0% | 0% | 2% | 19
CC1NC(=O)C(N)CNC(=O)C(C2CCN=C(N)N2)NC(=O)/C(=C/NC(N)=O)NC(=O)C(CNC(=O)CC(N)CCCN)NC1=O (stereo not given) | nt | 8% | nt | nt | nt | nt
Cc1cccc(NC(=O)C2CCN(S(=O)(=O)c3ccc4c(c3)OCCCO4)CC2)n1 | ? | 1% | 3% | 21µM* | ? | -12
Cc1cccc(S(=O)(=O)c2cn(Cc3ccccc3)c3cc(N4CCC(C)CC4)c(F)cc3c2=O)c1 | -12% | 0% | 2% | 8.2µM* | 5.8µM* | nt
SMILES | TGFb SMAD3 inh | TDP1 inh | HepG2 tox | TDP1 cell noCPT | TDP1 cell CPT | IL1B secr inh
COc1ccccc1N1CCN(CC(=O)Nc2cc(F)ccc2C)CC1 | -9% | 3% | -20% | ? | ? | ?
Cc1ccc(OCCCCN(C)Cc2ccccc2)c(Br)c1 | ? | -1% | -85% | 18µM* | 23µM* | -98*
COc1cccc(CNC(=O)Nc2cc(C(=O)NCc3cccc(F)c3)ccc2N2CCCC2)c1 | -21% | -1% | -15% | ? | ? | nt
Cc1ccc(C)c(OCC(=O)N(C)CC(=O)Nc2ccc(Cl)c(C(F)(F)F)c2)c1 | ? | 0% | -23% | ? | ? | -13
CCOC(=O)c1ccc(NC(=O)CN2C(=O)NC3(CCCCCC3)C2=O)cc1 | 5% | 3% | -10% | ? | ? | -18
CCCC(=O)N1CCN(c2nc3ccc(F)cc3s2)CC1 | -1% | 3% | -25% | 12µM* | 15µM* | nt
Cc1ccc(/C=C\c2nccc3c2[nH]c2ccccc23)cc1 | ? | 0% | -33% | ? | ? | -26
CCc1ccc(Oc2c(C(F)(F)F)oc3c(CN4CCC(C)CC4)c(O)ccc3c2=O)cc1 | 0% | 4% | 6% | -25% | -16% | nt
COCc1c(C(=O)Nc2nnc(C3CC3)s2)oc2ccccc12 | 1% | nt | -3% | 12µM* | ? | 9
O=C(/C(=C/O)N=Nc1ccccc1)c1ccc(Cl)cc1 | -24% | 5% | -15% | ? | ? | -102*
COc1ccc(-c2nnc(SC(C)C(=O)NCc3ccc4c(c3)OCO4)n2Cc2ccco2)cc1 (stereo not given) | ? | 4% | 1% | 15µM* | ? | -14
c1ccc(-c2csc(Nc3ccccn3)n2)cc1 | -15% | 6% | -17% | ? | -17% | -55*
CC1(C(=O)NS(=O)(=O)c2ccc3c(c2)CCO3)CCN1C(=O)c1ccccc1CCc1ccccc1 (stereo not given) | 43% | nt | 6% | ? | ? | -15
O=C(CN1C(=O)NC2(CCCC2)C1=O)NCc1cccc(Cl)c1 | 13% | -1% | -1% | -17% | -17% | -59*
Cn1c2ccccc2c(=O)c2ccc(F)cc21 | 0% | nt | 2% | ? | ? | -51*
